Reference: PubChem BioAssay (NCI)
About 83,000 compounds went through this panel and 20% of them were active in at least one assay; those are over-represented in the sample as a whole.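 Method: cells in 96-well plates; compound added at one concentration; 48 h incubation; percent growth measured; values under 10 scored active.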 A number with no mark means an inactive call. Activity calls are given as the source filed them.

Legend:
Assay in all cases: NCI-60 one-dose screen, 48 h (100 = growth as untreated, 0 = no growth, -100 = all killed)
DU-145 prostate = conditions: 10 µM unless noted
K-562 leukemia = conditions: 10 µM unless noted
MALME-3M melanoma = conditions: 10 µM unless noted
MDA-MB-231 breast = conditions: 10 µM unless noted
RXF 393 renal = conditions: 10 µM unless noted
SF-268 CNS = conditions: 10 µM unless noted
SF-295 CNS = conditions: 10 µM unless noted
SF-539 CNS = conditions: 10 µM unless noted
UACC-257 melanoma = conditions: 10 µM
M14 melanoma = conditions: 10 µM unless noted
HCT-15 colon = conditions: 10 µM unless noted
HT29 colon = conditions: 10 µM unless noted
SNB-75 CNS = conditions: 10 µM unless noted
SNB-19 CNS = conditions: 10 µM unless noted
U251 CNS = conditions: 10 µM unless noted
PC-3 prostate = conditions: 10 µM unless noted
SK-MEL-5 melanoma = conditions: 10 µM unless noted
UACC-62 melanoma = conditions: 10 µM unless noted
LOX IMVI melanoma = conditions: 10 µM unless noted
SK-MEL-28 melanoma = conditions: 10 µM unless noted

Row | SMILES | growth (DU-145 prostate) | growth (K-562 leukemia) | growth (MALME-3M melanoma) | growth (MDA-MB-231 breast) | growth (RXF 393 renal) | growth (SF-268 CNS) | growth (SF-295 CNS) | growth (SF-539 CNS) | growth (UACC-257 melanoma) | growth (M14 melanoma) | growth (HCT-15 colon) | growth (HT29 colon) | growth (SNB-75 CNS) | growth (SNB-19 CNS) | growth (U251 CNS) | growth (PC-3 prostate) | growth (SK-MEL-5 melanoma) | growth (UACC-62 melanoma) | growth (LOX IMVI melanoma) | growth (SK-MEL-28 melanoma)
1 | O=C1Nc2ccc(Cl)cc2/C1=C/c1ccc(OCc2ccc(Br)cc2F)cc1 | 101% | 91.2% | 100% | 94.7% | 85.3% | 98.5% | 103% | 99.4% | 101% | 90.1% | 102% | 104% | 100% | 100% | 97.4% | 93% | 92.6% | 93.6% | 92.7% | 105%
2 | CC(C)(C)OC(=O)N1CCN(S(=O)(=O)/N=C2\NC(=O)NC2=C(Cl)Cl)CC1 | 101% | 12.6% | 80.7% | 80.7% | 70.8% | 97% | 102% | 99.1% | 96.1% | 103% | 10.9% | 106% | 99.9% | 81.1% | 90.6% | 97.5% | 95.9% | 96.3% | 64.3% | 85.7%
3 | COc1ccc(Oc2ccc(C3CC(c4cc(OC)c(OC)c(OC)c4)=NN3C(C)=O)cc2)cc1 (stereo not given) | 40.4% | 16.1% | 33.6% | 40.6% | 17% | 38.6% | 22.5% | 46.5% | 40.3% | 27.6% | 18.5% | 31.7% | 46% | 30.8% | 24.9% | 18.3% | 1.54% (active) | 28.9% | 35.8% | 43.3%
4 | COc1ccc(CN2C(=O)/C(=C/c3nc(CO)cs3)SC2=S)cc1 | 96.5% | 52.6% | 93.2% | 79.5% | 95.3% | 98.8% | 106% | 70.1% | 93.6% | 86.4% | 64.2% | 107% | 91.7% | 93.8% | 94% | 86.5% | 97.9% | 73.4% | 42.8% | 107%
5 | C#CCOc1ccc(/C=N/Nc2nc(-c3cc4cc(Br)cc(Br)c4oc3=O)cs2)cc1 | 96.1% | 90.7% | 109% | 96% | 114% | 84.8% | 91.4% | 84.4% | 106% | 98.2% | 95.2% | 104% | 90.3% | 104% | 96.2% | 88.1% | 98.5% | 88.1% | 102% | 106%
6 | CN1CCN(c2ccc3c(C(N)=O)c(NC(=O)c4ccc(C(C)(C)C)cc4)sc3c2)CC1 | 87.4% | 21.2% | 81.6% | 90.6% | 81.8% | 97.6% | 79.8% | 63.6% | 92.7% | 90% | 16.4% | 20.4% | 81.6% | 76.2% | 59.1% | 79.2% | 89.7% | 99.5% | -53.3% (active) | 90%
7 | N#C/C(=C\c1ccc(Cl)cc1Cl)C(N)=O | 114% | 80.3% | 105% | 100% | 102% | 101% | 107% | 104% | 109% | 99.4% | 87.7% | 106% | 90.2% | 97.6% | 95.5% | 92.5% | 101% | 96.8% | 97.3% | 112%
8 | COc1cc(/C=C/C(=O)c2ccc(N3CCN(C)CC3)cc2)ccc1F | 88.3% | 7.19% (active) | 103% | 103% | 98.2% | 97.8% | 92.5% | 65.6% | 89.8% | 73.6% | 36.4% | 46.5% | 58% | 66.9% | 76.2% | 61.5% | 95.6% | 88.6% | 17.8% | 98.3%
